ATXN2 expr inh – inhibitors of ATXN2 expression. Potency, µM (doses to about 57 µM), for the others: at the top dose activity change, negative = inhibition, actives largely listed as inhibitors. 0.72% of 360,000 active. HEK-293 ATXN2-luciferase reporter, luminescence, 24 h. AID 1745845; also: % is scaled to controls: 0 for no effect and ±100 for the full control effect; nearly all actives have a fitted effect of over 55% in size
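ATXN2-luciferase reporter cells (luciferase flanked by upstream and downstream ATXN2 gene portions) were treated 24 h at 37 °C with compounds at up to 57 uM. SteadyGlo luminescence gave expression; GF-AFC fluorescence gave viability.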
Nrf2 block – inhibitors of Nrf2 signaling; 2.1% of 360,000 active; A549 ARE-Fluc reporter, luciferase luminescence, 18-24 h; AID 504444; Potency, µM (series often up to 46 µM), inactives show at the top dose activity change, negative = inhibition, most hits filed as inhibitors; also: % is scaled to controls: 0 for no effect and ±100 for the full control effect; nearly all actives have a fitted effect of over 60% in size
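A549 ARE_Fluc cells (5000/well, 5% FBS OPTI-MEM) pre-incubated 2 h, then treated with compounds 18-24 h at 37C/5% CO2 in concentration-response. CellTiter-Fluor viability read first; BugLite luciferase luminescence after 15 min at room temperature gives Nrf2 activity.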
ATXN viability – viability counter-screen for ATXN expression inhibitors | 0.49% of 400,000 active | Potency, µM (series often up to 56.7 µM), hits mostly cytotoxic | S2 cells (HEK-293 line with an ATXN2-luciferase reporter) viability, CellTiter-Fluor protease fluorescence, 24 h; also: nearly all actives have a fitted effect of over 40% in size
TGFb inhibitor – TGF-b pathway inhibition | AID 588855 | HepG2 CAGA-GFP TGF-b/SMAD3 reporter, GFP fluorescence, 18 h; TGF-beta stimulated, 500 pg/mL final | 1.2% of 410,000 active | Potency, µM (highest dose often 46.1 µM), for inactives: at the highest dose activity, negative = inhibition, usual class: inhibitors; also: % is scaled to controls: 0 for no effect and ±100 for the full control effect; nearly all actives have a fitted effect of over 65% in size
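Per well, imaged GFP fluorescence of HEPG2 CAGA-GFP cells gives the signal; cells get compound, then TGF-beta (500 pg/mL final), 18 h at 37 degrees C; %Activity versus -TGF-beta and +DMSO controls.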
HepG2 viability – counter-screen for TGF-b inhibitors: cytotoxicity in HepG2 cells; Potency, µM (highest dose often 46.1 µM), inactives show top-dose activity change, negative = cytotoxicity, actives largely listed as cytotoxic; 0.76% of 410,000 active; HepG2 CAGA-GFP viability, ATP luminescence, 18 h; AID 588856
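HepG2 CAGA-GFP cells (1000/well, DMEM with 1% FBS) received compound, then TGF-beta at 500 pg/mL final, and were incubated 18 hours at 37 degrees C. Viability was read by CellTiter-Glo luminescence. Media-only wells were set as complete cell-killing and DMSO as no toxicity.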
A549 viability – kills or reduces viability of A549 cells in Nrf2 counter-screen; A549 ARE-Fluc cells, CellTiter-Fluor viability, 18-24 h; 0.16% of 390,000 active; AID 504648; Potency, µM (titrated, usually from 46 µM), without a hit: top-dose activity change, negative = cytotoxicity, actives largely listed as inhibitors; also: % is scaled to controls: 0 for no effect and ±100 for the full control effect
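A549 ARE_Fluc cells in 5% FBS OPTI-MEM were exposed to compounds in concentration-response for 18-24 h at 37 deg C. Viability was read by CellTiter-Fluor fluorescence (Ex 405/Em 525) after 30 min, before the luciferase read.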
* hit, by the source's call; i = inactive; ? = inconclusive; / = no result shown; [ ] = dose if it differs, or a comment. A selection: hits, their analogues and other compounds. The true share with any hit is near 3.8%. Calls follow the shape of the dose curve; as a rule, active = well fitted curve in the direction sought with a large enough effect; inconclusive = small, poorly fitted or top-dose-only effect, or another doubt; inactive = no such curve, though single readings can be large; an effect the other way counts as inactive or inconclusive. Potency is read from the fitted curve at half-maximal effect.

SMILES | ATXN2 expr inh | Nrf2 block | ATXN viability | TGFb inhibitor | HepG2 viability | A549 viability
COc1ccc(-c2cc(C(F)(F)F)nc(NC3CCCC3)n2)cc1OC | 0.9% | ? | i | -2.1% | 22.4µM* | -9.9%
Cc1ccc(-c2cn3c(=O)cc(C)[nH]c3n2)cc1 | -24.5% | 5.8µM* | i | -3.2% | -2.2% | -15.3%
O=C(COc1ccccc1Cl)Nc1ccc(CN2CCOCC2)cc1 | -24.8% | 23.1µM* | i | -16.4% | -11.6% | -3.8%
COc1ccc2cc(/C=C/C(=O)N3CCN(CC(=O)N4CCCCCC4)CC3)ccc2c1 | 6.7% | 20.6µM* | i | 0.0% | -33.0% | -15.3%
COc1ccc2nc(NC(=O)C3CCN(C(=O)c4ccco4)CC3)sc2c1 | 7.0% | 0.7% | i | -10.1% | -3.6% | -3.2%
CCOc1ccccc1CNC(=O)c1ccc(NC(=O)N2CCSc3ncccc32)cc1 | / | 18.4µM* | / | -27.8% | 9.2% | 2.4%
Clc1ccccc1-c1nc(-c2ccccc2)n[nH]1 | 76.2% | ? | i | 0.0% | -55.8% | -4.0%
Cc1ccc(NC(=O)CN2C=NS(=O)(=O)c3ccccc32)cc1 | 1.4% | / | i | 2.0% | 2.1% | 1.7%
O=C1C2CC=CCC2C(=O)N1c1ccc(Cc2ccncc2)cc1 (stereo unspecified) | -8.4% | 9.2µM* | i | -27.3% | 2.8% | -15.7%
O=S(=O)(c1cc(C(F)(F)F)ccc1Cl)N1CCN(c2ncnc3ccccc23)CC1 | ? | 18.4µM* | ? | -30.2% | -1.0% | -12.7%
O=S(=O)(Nc1ccc(Cc2ccncc2)cc1)c1ccc(Br)cc1 | -24.0% | ? | i | ? | -34.8% | -12.6%
C=C(C)COc1ccc(-c2[nH]ncc2-c2ccccc2)c(O)c1 | -20.9% | ? | i | 11.2µM* | -98.4% | -21.5%
CC(C)(C)n1ncc2c(=O)n(Cc3cc(F)c(F)cc3Cl)cnc21 | / | / | / | 9.1% | 6.1% | /
Cc1c(Cl)cccc1Nc1nc(NCCO)c2ccccc2n1 | -11.8% | 2.4% | i | 11.2µM* | -18.5% | -7.0%
COc1cccc(Nc2nc3cc(C)ccc3nc2NS(=O)(=O)c2ccc(Cl)cc2)c1 | -2.4% | / | ? | 7.94µM* | -35.6% | ?
COc1ccc(/C(C)=N/NC(=O)CNC(=O)/C=C\c2ccccc2OC)c(OC)c1 | / | 13.5% | i | ? | -30.7% | -9.2%
O=C(NCCCN1CCOCC1)c1cnn(-c2ncc3c(n2)-c2ccccc2CC3)c1C1CC1 | / | / | i | / | / | /
O=C1NC(=O)C(=Cc2ccc3nccc(-c4ccncc4)c3c2)S1 | 6.85µM* | / | / | / | / | /
Cn1nnnc1Sc1ncnc2scc(-c3ccc[nH]3)c12 | 10µM* | ? | ? | ? | -110.8% | ?
CC(C)Cn1c(/C=N/Nc2nc3ccccc3[nH]2)nc2ccccc21 | 4.47µM* | 7.31µM* | ? | ? | -18.0% | -4.1%
CC(=O)OCC1=C(C(=O)O)N2C(=O)C(NC(=O)Cc3ccccc3)C2SC1 (stereo unspecified) | / | / | / | 18.3% | 13.5% | /
COc1ccccc1/C=C/C(=O)c1ccccc1 | / | ? | i | ? | -57.3% | 7.5%
O=C(c1ccco1)N1CCN(c2nc(C3CC3)nc3sc4c(c23)CCCC4)CC1 | -29.8% | 23.1µM* | i | ? | -54.3% | ?
Cn1nc(C(C)(C)C)cc1NC(=O)Nc1cc(Cl)cc(Cl)c1 | -36.9% | -61.4% | i | ? | 15.8µM* | -15.0%
CC1CCCCN1C(=O)c1ccc(C(=O)c2ccccc2)cc1 (stereo unspecified) | -12.5% | -12.2% | ? | -25.2% | -19.6% | 3.2%
SMILES | ATXN2 expr inh | Nrf2 block | ATXN viability | TGFb inhibitor | HepG2 viability | A549 viability
O=C(Nc1ccccc1N1CCN(C(=O)c2ccc(Cl)cc2)CC1)c1ccc([N+](=O)[O-])o1 | ? | 5.2% | ? | ? | -13.9% | -3.7%
N#C/C(=N\Nc1cccc(Cl)c1)C(=O)c1ccccc1 | -35.1% | ? | ? | ? | -31.9% | 18.4µM*
COCCn1c(=S)[nH]c2cc(C(=O)N3CCN(c4cccc(Cl)c4)CC3)ccc2c1=O | -28.6% | 20.6µM* | i | -20.1% | -6.5% | ?
OCCN1CCN(c2ncnc3c2c(-c2ccccc2)cn3-c2ccc(F)cc2)CC1 | -10.5% | ? | i | 10.2% | -29.5% | ?
O=c1c(-c2ccccc2)c1-c1ccccc1 | 8.91µM* | / | 8.91µM* | / | / | /
CSc1nc(C(=O)N2CCOc3ccc(CN4CCN(Cc5ccccn5)CC4)cc3C2)cs1 | / | / | i | / | / | /
Cc1ccc(NC(=O)CSc2nnc(CCCCCNC(=O)OC(C)(C)C)o2)c(C)c1 | 0.3% | 16.4µM* | i | -28.7% | -14.7% | -14.2%
Cc1ccc(C)c(NC(=O)CSc2nnc(CCNC(=O)OC(C)(C)C)o2)c1 | -0.7% | -3.6% | i | 2.9% | -88.8% | 13.2%
CC(C)(C)C(=O)Nc1ccc2c(c1)C(=O)C(=O)c1ccccc1-2 | / | 20.6µM* | / | / | / | ?
Cc1cccc(NC(=O)C(C)Sc2nc3nc(C)cc(C)n3n2)c1 (stereo unspecified) | -1.7% | -9.6% | ? | -7.8% | 6.0% | -5.6%
O=C(CCOCCOCCOCCOCCC(=O)Nc1c(I)cc(I)c(C(=O)O)c1I)Nc1c(I)cc(I)c(C(=O)O)c1I | 6.4% | / | i | / | / | /
CNC(=O)c1cc2c(=O)n3cccc(C)c3nc2n(C(C)C)c1=N | -15.7% | 10.4% | / | -0.1% | 0.4% | ?
CCSc1nc(-c2ccccc2)nc(C(Cl)Cl)n1 | ? | ? | ? | 5.62µM* | 7.08µM* | ?
Clc1ccc2nc(C3CCCCC3)c(Cc3ccccc3)n2c1 | 5.1% | / | i | -19.6% | -10.8% | /
Cc1ccc2c(c1)/C(=C/c1ccc(F)cc1)C(=O)N2 | / | ? | ? | ? | 10µM* | -10.4%
COc1ccc(Cl)cc1NC(=O)c1ccc2nc(Cc3ccccc3)oc2c1 | -30.2% | / | i | -8.9% | -33.1% | 8.5%

Screening data deposited in PubChem by National Center for Advancing Translational Sciences (NCATS).
